Experimental data taken from PubChem BioAssay (NCI).
About 79,000 compounds went through this panel and 15% of them were active in at least one assay; those are over-represented in the sample as a whole. Values without a mark were called inactive. The source made the active and inactive calls. Rule as the data show it: active = growth inhibition above about 70%; inactive = the rest.

Assays:
[1] = NCI Yeast Anticancer Drug Screen. Data for the rad50 strain (AID 155);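 also: 0% = growth of vehicle-only cultures of the same strain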; conditions: S. cerevisiae rad50 strain growth inhibition, stronger effect = higher value
Summary of the method: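 Yeast carrying a defined DNA repair defect were exposed to test compounds, and growth was compared with vehicle-treated controls to give percent inhibition.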

[2] = NCI Yeast Anticancer Drug Screen. Data for the mec2-1 strain (AID 157); conditions: S. cerevisiae mec2-1 strain, stronger effect = higher value
Summary of the method: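 Strain: mec2-1 (DNA repair/cell cycle alteration). Compound exposure, then growth measured; inhibition expressed relative to vehicle.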

[3] = NCI Yeast Anticancer Drug Screen. Data for the sgs1 mgt1 strain (AID 161);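 also: 0% = growth of cultures given vehicle only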; conditions: S. cerevisiae sgs1 mgt1 strain, stronger effect = higher value
Summary of the method: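 Mutant yeast exposed to compound; growth scored against vehicle-only wells.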

[4] = NCI Yeast Anticancer Drug Screen. Data for the cln2 rad14 strain (AID 165);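 also: 0% = growth equal to vehicle treated cultures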; conditions: S. cerevisiae cln2 rad14 strain, stronger effect = higher value
Summary of the method: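 Compounds are applied to the cln2 rad14 yeast strain, and growth is then compared with that of vehicle-treated cultures to give inhibition.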

[5] = NCI Yeast Anticancer Drug Screen. Data for the bub3 strain (AID 167); conditions: S. cerevisiae bub3 mutant strain, stronger effect = higher value
Summary of the method: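 Compounds were applied to a genetically altered yeast strain carrying a cell-cycle control defect. Growth inhibition was scored against vehicle-treated controls.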

[6] = NCI Yeast Anticancer Drug Screen. Data for the mlh1 rad18 strain (AID 175); conditions: S. cerevisiae mlh1 rad18 strain growth inhibition, stronger effect = higher value
Summary of the method: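 Read-out is yeast growth inhibition, calculated against vehicle-only controls. The compound was applied to a strain engineered with DNA damage repair alterations.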

[7] = at 5.0 µM (retest, dose inferred, filed as 0.5)
[8] = at 50.0 µM (retest, dose inferred, filed as 5.0)

For CC(C)NC(=O)OCc1c(CO)c2c(n1C)-c1ccccc1CC2, the growth inhibition [1, 7] was -5%, the growth inhibition [1, 8] was 96% (active) and the growth inhibition ([1]; at 50.0 µM) was 95.9% (active). The growth inhibition [2, 7] was -4%, the growth inhibition [2, 8] was 96% (active) and the growth inhibition ([2]; at 50.0 µM) was 98% (active). The growth inhibition [3, 7] was 50%, the growth inhibition [3, 8] was 96% (active) and the growth inhibition ([3]; at 50.0 µM) was 97.8% (active). The growth inhibition [4, 7] was -10%, the growth inhibition [4, 8] was 95% (active) and the growth inhibition ([4]; at 50.0 µM) was 96.8% (active). The growth inhibition [5, 7] was -3%, the growth inhibition [5, 8] was 96% (active) and the growth inhibition ([5]; at 50.0 µM) was 98.3% (active). The growth inhibition [6, 7] was 11%, the growth inhibition [6, 8] was 96% (active) and the growth inhibition ([6]; at 50.0 µM) was 95.5% (active).
With O=[N+]([O-])/C(C(Cl)=C(Cl)Cl)=C(/Cl)SCc1ccccc1 the growth inhibition [1, 7] was 100% (active), the growth inhibition [1, 8] was 99% (active) and the growth inhibition ([1]; at 50.0 µM) was 89.8% (active). The growth inhibition [2, 7] was 100% (active), the growth inhibition [2, 8] was 99% (active) and the growth inhibition ([2]; at 50.0 µM) was 93.4% (active). For the same molecule, the growth inhibition [3, 7] was 99% (active), the growth inhibition [3, 8] was 99% (active) and the growth inhibition ([3]; at 50.0 µM) was 90.1% (active). The growth inhibition [4, 7] was 99% (active), the growth inhibition [4, 8] was 99% (active) and the growth inhibition ([4]; at 50.0 µM) was 91.5% (active). The growth inhibition [5, 7] was 99% (active), the growth inhibition [5, 8] was 99% (active) and the growth inhibition ([5]; at 50.0 µM) was 91.5% (active). The growth inhibition [6, 7] was 99% (active), the growth inhibition [6, 8] was 99% (active) and the growth inhibition ([6]; at 50.0 µM) was 86.2% (active).
For CCCCN(CCCC)CCCCCCNc1cc(OC)cc2cccnc12, the growth inhibition [1, 7] was 4%, the growth inhibition [1, 8] was 32% and the growth inhibition ([1]; at 50.0 µM) was 98.2% (active). The growth inhibition [2, 7] was 1%, the growth inhibition [2, 8] was 14% and the growth inhibition ([2]; at 50.0 µM) was 98.6% (active). The growth inhibition [3, 7] was 3%, the growth inhibition [3, 8] was 13% and the growth inhibition ([3]; at 50.0 µM) was 99% (active). The growth inhibition [4, 7] was 5%, the growth inhibition [4, 8] was 39% and the growth inhibition ([4]; at 50.0 µM) was 98.1% (active). For the same molecule, the growth inhibition [5, 7] was 9%, the growth inhibition [5, 8] was 30% and the growth inhibition ([5]; at 50.0 µM) was 99% (active). The growth inhibition [6, 7] was -4%, the growth inhibition [6, 8] was 9% and the growth inhibition ([6]; at 50.0 µM) was 98.7% (active).
In the case of CC(C)n1nnc2c3ccccc3c3ccccc3c21, the growth inhibition [1, 7] is reported as 3%, the growth inhibition [1, 8] is reported as 11% and the growth inhibition ([1]; at 50.0 µM) is reported as -7.5%. It also gave a growth inhibition [2, 7] of 5%, a growth inhibition [2, 8] of -1% and a growth inhibition ([2]; at 50.0 µM) of 4.1%. For the same molecule, the growth inhibition [3, 7] was -2%, the growth inhibition [3, 8] was 6% and the growth inhibition ([3]; at 50.0 µM) was 11.8%. It also gave a growth inhibition [4, 7] of 15%, a growth inhibition [4, 8] of 19% and a growth inhibition ([4]; at 50.0 µM) of -1.25%. It also gave a growth inhibition [5, 7] of 14%, a growth inhibition [5, 8] of 12% and a growth inhibition ([5]; at 50.0 µM) of 5.9%. For the same molecule, the growth inhibition [6, 7] was -10%, the growth inhibition [6, 8] was 15% and the growth inhibition ([6]; at 50.0 µM) was 0%.
In the case of CCCCN(CCCC)CC(O)c1cc(-c2ccc(Cl)cc2)nc2cc(C)ccc12 (configuration not stated), the growth inhibition [1, 7] is reported as -5%, the growth inhibition [1, 8] is reported as 97% (active) and the growth inhibition ([1]; at 50.0 µM) is reported as 99.2% (active). The growth inhibition [2, 7] was 17%, the growth inhibition [2, 8] was 98% (active) and the growth inhibition ([2]; at 50.0 µM) was 99.2% (active). The growth inhibition [3, 7] was 11%, the growth inhibition [3, 8] was 99% (active) and the growth inhibition ([3]; at 50.0 µM) was 99.6% (active). The growth inhibition [4, 7] was 5%, the growth inhibition [4, 8] was 97% (active) and the growth inhibition ([4]; at 50.0 µM) was 96.2% (active). For the same molecule, the growth inhibition [5, 7] was 6%, the growth inhibition [5, 8] was 97% (active) and the growth inhibition ([5]; at 50.0 µM) was 98.9% (active). For the same molecule, the growth inhibition [6, 7] was 33%, the growth inhibition [6, 8] was 98% (active) and the growth inhibition ([6]; at 50.0 µM) was 99.1% (active).
In the case of C/C(=N\N=C(N)N)c1ccc2c(c1)Cc1cc(/C(C)=N/N=C(N)N)ccc1-2, the growth inhibition [1, 7] is reported as 42%, the growth inhibition [1, 8] is reported as 98% (active) and the growth inhibition ([1]; at 50.0 µM) is reported as 87.8% (active). The growth inhibition [2, 7] was 40%, the growth inhibition [2, 8] was 99% (active) and the growth inhibition ([2]; at 50.0 µM) was 88.8% (active). For the same molecule, the growth inhibition [3, 7] was 39%, the growth inhibition [3, 8] was 99% (active) and the growth inhibition ([3]; at 50.0 µM) was 84.7% (active). The growth inhibition [4, 7] was 43%, the growth inhibition [4, 8] was 99% (active) and the growth inhibition ([4]; at 50.0 µM) was 87.2% (active). The growth inhibition [5, 7] was 52%, the growth inhibition [5, 8] was 98% (active) and the growth inhibition ([5]; at 50.0 µM) was 83.3% (active). For the same molecule, the growth inhibition [6, 7] was 54%, the growth inhibition [6, 8] was 98% (active) and the growth inhibition ([6]; at 50.0 µM) was 90% (active).
Work on Cc1cc(N(CCCOS(C)(=O)=O)CCCOS(C)(=O)=O)ccc1C=Nc1cc(Br)c(O)c(Br)c1 yielded a growth inhibition [1, 7] of -5%, a growth inhibition [1, 8] of 33% and a growth inhibition ([1]; at 50.0 µM) of 41%. For the same molecule, the growth inhibition [2, 7] was 36%, the growth inhibition [2, 8] was 7% and the growth inhibition ([2]; at 50.0 µM) was 21.3%. The growth inhibition [3, 7] was -3%, the growth inhibition [3, 8] was 27% and the growth inhibition ([3]; at 50.0 µM) was 86.1% (active). For the same molecule, the growth inhibition [4, 7] was -3%, the growth inhibition [4, 8] was -5% and the growth inhibition ([4]; at 50.0 µM) was 4.8%. For the same molecule, the growth inhibition [5, 7] was 0%, the growth inhibition [5, 8] was 41% and the growth inhibition ([5]; at 50.0 µM) was 34.8%. The growth inhibition [6, 7] was -2%, the growth inhibition [6, 8] was 41% and the growth inhibition ([6]; at 50.0 µM) was 68.4%.
In the case of CN(C)c1ccccc1[CH2][Ga]([Cl])[CH2]c1ccccc1N(C)C, the growth inhibition [1, 7] is reported as 15%, the growth inhibition [1, 8] is reported as 96% (active) and the growth inhibition ([1]; at 50.0 µM) is reported as 88.9% (active). The growth inhibition [2, 7] was -1%, the growth inhibition [2, 8] was 98% (active) and the growth inhibition ([2]; at 50.0 µM) was 92.6% (active). For the same molecule, the growth inhibition [3, 7] was 13%, the growth inhibition [3, 8] was 51% and the growth inhibition ([3]; at 50.0 µM) was 90.8% (active). For the same molecule, the growth inhibition [4, 7] was 16%, the growth inhibition [4, 8] was 98% (active) and the growth inhibition ([4]; at 50.0 µM) was 90.3% (active). The growth inhibition [5, 7] was 9%, the growth inhibition [5, 8] was 97% (active) and the growth inhibition ([5]; at 50.0 µM) was 91.3% (active). The growth inhibition [6, 7] was 26%, the growth inhibition [6, 8] was 98% (active) and the growth inhibition ([6]; at 50.0 µM) was 89.2% (active).
In the case of O=C1CNC(=O)c2cc(Cl)ccc2N1, the growth inhibition [1, 7] is reported as 46%, the growth inhibition [1, 8] is reported as 45% and the growth inhibition ([1]; at 50.0 µM) is reported as -8.75%. The growth inhibition [2, 7] was 25%, the growth inhibition [2, 8] was 32% and the growth inhibition ([2]; at 50.0 µM) was -26.1%. The growth inhibition [3, 7] was 34%, the growth inhibition [3, 8] was 44% and the growth inhibition ([3]; at 50.0 µM) was 8.6%. The growth inhibition [4, 7] was 28%, the growth inhibition [4, 8] was 29% and the growth inhibition ([4]; at 50.0 µM) was 13.9%. It also gave a growth inhibition [5, 7] of 34%, a growth inhibition [5, 8] of 67% and a growth inhibition ([5]; at 50.0 µM) of 40.1%. The growth inhibition [6, 7] was 44%, the growth inhibition [6, 8] was 42% and the growth inhibition ([6]; at 50.0 µM) was -2.1%.
